Screening results from PubChem.
HT1080-NT tox: kills 2HG-producing HT-1080-NT fibrosarcoma cells. HT-1080-NT fibrosarcoma viability, CellTiter-Glo ATP luminescence, 48 h. Potency, µM (series often up to 46.1 µM), for inactives: at the top dose activity, negative = less viability, most hits filed as cytotoxic. AID 686970. 360,000 tested, 1.6% active;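 also: NT is the 2HG producing partner of a matched IDH1 knockdown line; potency is read from the fitted curve at half-maximal effect; 0% = DMSO-treated cells and -100% = media-only wells without cells; nearly all actives have a fitted effect of over 55% in size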
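Toxicity toward the 2HG-producing NT line was scored as %Activity, normalised to DMSO and no-cell wells, from CellTiter-Glo luminescence after 48 hours' treatment.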
uPA generation: cell surface uPA generation inhibition. Potency, µM (top dose mostly 38.3 µM), for inactives: at the top dose activity change, negative = inhibition, most hits filed as inhibitors. cell surface uPA generation assay, qHTS. 330,000 tested, 0.31% active; active = well fitted inhibition curve with a large enough effect; inconclusive = small, poorly fitted or top-dose-only effect; inactive = no such curve, though single readings can be large or run the other way; tested in mouse RAW 264.7 cells; also: potency is read from the fitted curve at half-maximal effect; nearly all actives have a fitted effect of over 55% in size
IL1B secr inh: inhibitors of inflammasome signaling (IL-1 beta secretion) | THP-1 LPS/ATP IL-1B secretion, AlphaLISA, 16 h; hits give low values | activity change, % at 57.5 µM | 360,000 tested, 4.7% active | AID 743279; in the data active = activity change below about -50%; inconclusive = mostly about -30% to -49%
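Secreted IL-1B measured by AlphaLISA bead assay after 16 h compound exposure of THP-1 cells; compounds (final up to 57.5 uM) added 1 h before LPS (250 ng/mL) and ATP (1.25 mM) stimulation; lower signal means less secretion.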
DT40 TDP1 no CPT: qHTS for Inhibitors of human tyrosyl-DNA phosphodiesterase 1 (TDP1): qHTS in cells in absence of CPT; DT40 Tdp1-/- hTDP1 cells, no CPT, ATP luminescence, 48 h; Potency, µM (titrated, usually from 46.2 µM), inactives show at the top dose activity change, negative = growth inhibition, usual class: inhibitors; 420,000 tested, 15% active; AID 686978, 2013; also: potency is read from the fitted curve at half-maximal effect; nearly all actives have a fitted effect of over 55% in size
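Readout: luminescence from CellTiter-Glo after 30 min in the dark at RT. Cells: DT40 Tdp1-/- with stable hTDP1, 400/well. Exposure: compounds alone, ≥48 hr, 37 °C.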
TDP1 cell CPT: DT40-hTDP1 cell growth loss with CPT | chicken DT40 Tdp1-/-;hTDP1 cells + 20 nM CPT, ATP luminescence, 48 h | 420,000 tested, 12% active | Potency, µM (doses to about 46.2 µM), inactives show at the top dose activity change, negative = growth inhibition, actives largely listed as inhibitors | AID 686979; also: potency is read from the fitted curve at half-maximal effect; nearly all actives have a fitted effect of over 55% in size
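Chicken DT40 Tdp1-/- cells complemented with human TDP1, 400 cells/well, exposed to compounds plus 20 nM camptothecin for at least 48 h at 37 C; viability read as ATP content by CellTiter-Glo luminescence.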
HT1080 IDH1KD tx: toxicity to HT-1080 IDH1 knockdown cells (counter line) | HT-1080 IDH1 knockdown viability, ATP luminescence, 48 h | Potency, µM (top dose mostly 46.1 µM), for the others: at the top dose activity, negative = toxicity, actives largely listed as cytotoxic | 360,000 tested, 2% active;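 also: potency is read from the fitted curve at half-maximal effect; 0% = DMSO wells and -100% = cell-free medium wells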
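Knockdown cells (IDH1KD HT-1080) received compounds 2 h after plating at 750 cells/well and were kept 48 h at 37 °C in 5% FBS RPMI. A CellTiter-Glo luminescence read gave % activity for curve fitting.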
An asterisk follows results filed as active; i = inactive; ? = inconclusive; · = no result shown. Hits are enriched below; roughly 19% of the tested compounds scored in any of these assays. Unless noted, calls follow the shape of the dose curve; as a rule, active = well fitted curve in the direction sought with a large enough effect; inconclusive = small, poorly fitted or top-dose-only effect, or another doubt; inactive = no such curve, though single readings can be large; an effect the other way counts as inactive or inconclusive. Unless noted, % is scaled to controls: 0 for no effect and ±100 for the full control effect.

SMILES	HT1080-NT tox	uPA generation	IL1B secr inh	DT40 TDP1 no CPT	TDP1 cell CPT	HT1080 IDH1KD tx
CCCn1cc(SCC(=O)Nc2cc(C)on2)c2ccccc21	-3.3%	-14.4%	-15.5	-9.1%	-3.7%	-2.5%
CC(C(N)=O)N1C(=O)NC2(CCCc3ccccc32)C1=O (centres undefined)	11.9%	2.4%	21.9	-16.3%	4.5%	2.4%
c1ccc2c(c1)[nH]c1c(N3CCC4(CC3)OCCO4)ncnc12	-27.7%	-12.8%	-12.4	7.31µM*	16.4µM*	?
CCOC(=O)CC(S(=O)(=O)c1ccccc1)S(=O)(=O)c1ccccc1	?	·	?	0.651µM*	0.581µM*	20.6µM*
Cc1ccc(Cl)cc1-c1cc(C(=O)NCc2ccccc2)[nH]n1	?	·	·	-26.9%	-29.1%	4.8%
CCOC(=O)c1ccccc1NC(=O)CN(c1cccc(C)c1C)S(=O)(=O)c1ccccc1	·	·	·	5.8µM*	7.31µM*	·
COc1cc2c(=O)c(C(=O)c3ccc(C)c(C)c3)cn(Cc3ccc(F)cc3)c2cc1OC	·	·	·	18.4µM*	10.3µM*	·
Cc1cc(/C=N/NC(=O)c2ccncc2)c(C)n1-c1ccccc1	-3.5%	-3.0%	0.0	-25.7%	1.7%	-3.7%
O=C(NCC(c1ccc2c(c1)OCO2)N1CCOCC1)c1c(F)cccc1F (centres undefined)	·	·	·	-11.5%	-14.8%	·
COc1ccc(-c2coc3c(C(=O)NCC4CC4)cccc23)c(C)c1	?	·	0.4	25.9µM*	6.51µM*	?
CCn1c(=N)n(CC(=O)C(C)(C)C)c2ccccc21	7.08µM*	-12.9%	-6.1	?	-25.8%	7.94µM*
O=C(c1cc(C2CC2)nn1-c1ccccc1)N1CCN(c2ncc(C(F)(F)F)cc2Cl)CC1	21.8%	7.1%	-9.7	-14.5%	?	16.4%
O=c1[nH]cnc2c1ncn2[C@@H]1O[C@H](COS(=O)(=O)O)[C@@H](O)[C@H]1O	-1.2%	-0.4%	-3.5	?	3.66µM*	-14.9%
CC1CCN(C2=NC(=O)/C(=C/c3cccc(O)c3)S2)CC1	-20.6%	-2.6%	-75.2*	?	?	-4.3%
Cc1cc(C(=O)N/N=C/c2ccc(O)c(O)c2O)c(C)n1-c1ccccc1	?	-14.7%	98.7	3.26µM*	4.61µM*	?
O=[N+]([O-])c1ccc(NCCCc2ccccc2)cc1	-7.3%	·	-18.1	18.4µM*	?	-0.3%
CC1CCN(c2nc3ccc(C(=O)NCCCN4CCCCC4C)cc3s2)CC1 (centres undefined)	?	11.2µM*	?	?	?	?
COc1cc(C)ccc1S(=O)(=O)NC(=O)C1(C)CCN1C(=O)C1(c2ccc(Cl)cc2)CCC1 (centres undefined)	0.6%	·	24.3	2.6%	-4.0%	7.2%
C/C(=N\NC(=S)Nc1ccc(F)cc1)c1ccc2c(c1)OCCO2	?	?	-58.4*	0.92µM*	0.92µM*	?
Cc1cccc(NC(=O)Cc2csc(COc3cccc(C)c3)n2)c1	·	·	·	-20.9%	-21.9%	·
CCCC(O)(c1ccc(Cl)cc1)C(CN1CCOCC1)c1ccccc1 (centres undefined)	12.6%	15.9%	36.6	?	?	2.6%
Cc1ccc(Cl)cc1NC(=S)N(CCN(C)C)C(C)c1ccccn1 (centres undefined)	0.1%	-1.1%	-73.5*	0.1%	1.2%	-1.0%
O=S(=O)(c1ccccc1)N1CCC2(CCN(Cc3ccccc3)CC2)CC1	·	·	·	-8.6%	12.6%	·
Cc1cccc(OCC(=O)Nc2cccc(-c3nnc(-c4ccccc4)o3)c2)c1C	9.7%	-6.7%	0.0	?	-20.9%	1.5%
CCCC(=O)N(c1ccc(OCC)cc1)S(=O)(=O)c1ccc2c3c(cccc13)C(=O)N2C	0.7%	11.1%	-9.1	13µM*	14.6µM*	12.5%
SMILES	HT1080-NT tox	uPA generation	IL1B secr inh	DT40 TDP1 no CPT	TDP1 cell CPT	HT1080 IDH1KD tx
COC(=O)c1c(NC(=O)c2ccc(C)o2)sc2c1CCCCC2	-10.1%	6.2%	?	?	?	-7.5%
NC1=NC2(CCCCC2)N=C(Nc2ccc(Br)cc2)N1	-11.8%	4.7%	-101.7*	?	?	-19.1%
CN1CCN(C(=O)c2ccc3c(=O)n(Cc4ccc5c(c4)OCO5)c(=S)[nH]c3c2)CC1	-11.9%	·	·	12.6µM*	22.4µM*	1.7%
CCCc1cc(=O)[nH]c(SCC(=O)NC2(C#N)CCCCC2)n1	9.1%	1.2%	8.7	18.3%	-2.9%	5.2%
CC1CCC(NC(=O)CCS(=O)(=O)c2ccc3c(c2)CCN3C(=O)C2CC2)CC1 (centres undefined)	17.8%	-8.7%	0.0	0.0%	-22.9%	7.2%
Cc1ccc(Cl)c2sc(N3CCN(C(=O)c4ccco4)CC3)nc12	-3.8%	2.4%	?	16.4µM*	?	-6.3%
Cc1c(CCC(=O)NCc2cccc(Cl)c2)c(=O)oc2c(C)c(O)ccc12	·	·	·	-15.4%	-2.4%	·
CCc1ccccc1NC(=O)CNC(=O)CCc1nc2sc3c(c2c(=O)[nH]1)CCCC3	-2.6%	1.4%	17.4	0.6%	-16.0%	1.8%
COc1cccc(/C=N/NC(=O)CNC(=O)C(c2ccccc2)c2ccccc2)c1O	?	-2.1%	76.7	5.8µM*	7.31µM*	?
CCN(CCCNC(=O)COc1cc(=O)n(CC)c2ccccc12)c1ccccc1	0.5%	-3.4%	-13.1	?	23.1µM*	-3.1%
O=[N+]([O-])c1ccc(S(=O)(=O)CC(CN2CCOCC2)N2CCOCC2)cc1 (centres undefined)	-13.4%	-8.8%	-73.6*	?	?	-8.2%
Cc1ccc(CNC(=O)C2CCCN(c3nnc(-n4c(C)ccc4C)s3)C2)cc1 (centres undefined)	·	·	·	18.4µM*	?	·
C[C@H](NC(=O)c1nc[nH]c1C(=O)NC(c1ccccc1)c1ccccc1)C(=O)OCc1ccccc1	?	-11.3%	4.3	23.1µM*	23.1µM*	-9.6%
CCOc1ccc(NC(=S)NCCCc2ccccc2)cc1	-0.2%	2.7%	-17.7	?	?	0.5%
C=CC(c1ccccc1)C(C(=O)c1ccccc1)N(C)C (centres undefined)	24.0%	5.7%	16.9	-29.6%	?	-0.5%
